Hit rate of the full screen: of about 75,000 compounds, about 35 (0.05%) were called active. Entries that show only a call come without a potency. Many of the other results were omitted from the sample, so actives are more common in it than they were. Unmarked numbers belong to inactive results. Calls follow the shape of the dose curve; as a rule, active = well fitted inhibition curve with a large enough effect; inconclusive = small, poorly fitted or top-dose-only effect; inactive = no such curve, though single readings can be large or run the other way.
Potency is read from the fitted curve at half-maximal effect.

Breast cancer type 1 susceptibility protein (Homo sapiens), sequence (P38398 whole entry, looked up): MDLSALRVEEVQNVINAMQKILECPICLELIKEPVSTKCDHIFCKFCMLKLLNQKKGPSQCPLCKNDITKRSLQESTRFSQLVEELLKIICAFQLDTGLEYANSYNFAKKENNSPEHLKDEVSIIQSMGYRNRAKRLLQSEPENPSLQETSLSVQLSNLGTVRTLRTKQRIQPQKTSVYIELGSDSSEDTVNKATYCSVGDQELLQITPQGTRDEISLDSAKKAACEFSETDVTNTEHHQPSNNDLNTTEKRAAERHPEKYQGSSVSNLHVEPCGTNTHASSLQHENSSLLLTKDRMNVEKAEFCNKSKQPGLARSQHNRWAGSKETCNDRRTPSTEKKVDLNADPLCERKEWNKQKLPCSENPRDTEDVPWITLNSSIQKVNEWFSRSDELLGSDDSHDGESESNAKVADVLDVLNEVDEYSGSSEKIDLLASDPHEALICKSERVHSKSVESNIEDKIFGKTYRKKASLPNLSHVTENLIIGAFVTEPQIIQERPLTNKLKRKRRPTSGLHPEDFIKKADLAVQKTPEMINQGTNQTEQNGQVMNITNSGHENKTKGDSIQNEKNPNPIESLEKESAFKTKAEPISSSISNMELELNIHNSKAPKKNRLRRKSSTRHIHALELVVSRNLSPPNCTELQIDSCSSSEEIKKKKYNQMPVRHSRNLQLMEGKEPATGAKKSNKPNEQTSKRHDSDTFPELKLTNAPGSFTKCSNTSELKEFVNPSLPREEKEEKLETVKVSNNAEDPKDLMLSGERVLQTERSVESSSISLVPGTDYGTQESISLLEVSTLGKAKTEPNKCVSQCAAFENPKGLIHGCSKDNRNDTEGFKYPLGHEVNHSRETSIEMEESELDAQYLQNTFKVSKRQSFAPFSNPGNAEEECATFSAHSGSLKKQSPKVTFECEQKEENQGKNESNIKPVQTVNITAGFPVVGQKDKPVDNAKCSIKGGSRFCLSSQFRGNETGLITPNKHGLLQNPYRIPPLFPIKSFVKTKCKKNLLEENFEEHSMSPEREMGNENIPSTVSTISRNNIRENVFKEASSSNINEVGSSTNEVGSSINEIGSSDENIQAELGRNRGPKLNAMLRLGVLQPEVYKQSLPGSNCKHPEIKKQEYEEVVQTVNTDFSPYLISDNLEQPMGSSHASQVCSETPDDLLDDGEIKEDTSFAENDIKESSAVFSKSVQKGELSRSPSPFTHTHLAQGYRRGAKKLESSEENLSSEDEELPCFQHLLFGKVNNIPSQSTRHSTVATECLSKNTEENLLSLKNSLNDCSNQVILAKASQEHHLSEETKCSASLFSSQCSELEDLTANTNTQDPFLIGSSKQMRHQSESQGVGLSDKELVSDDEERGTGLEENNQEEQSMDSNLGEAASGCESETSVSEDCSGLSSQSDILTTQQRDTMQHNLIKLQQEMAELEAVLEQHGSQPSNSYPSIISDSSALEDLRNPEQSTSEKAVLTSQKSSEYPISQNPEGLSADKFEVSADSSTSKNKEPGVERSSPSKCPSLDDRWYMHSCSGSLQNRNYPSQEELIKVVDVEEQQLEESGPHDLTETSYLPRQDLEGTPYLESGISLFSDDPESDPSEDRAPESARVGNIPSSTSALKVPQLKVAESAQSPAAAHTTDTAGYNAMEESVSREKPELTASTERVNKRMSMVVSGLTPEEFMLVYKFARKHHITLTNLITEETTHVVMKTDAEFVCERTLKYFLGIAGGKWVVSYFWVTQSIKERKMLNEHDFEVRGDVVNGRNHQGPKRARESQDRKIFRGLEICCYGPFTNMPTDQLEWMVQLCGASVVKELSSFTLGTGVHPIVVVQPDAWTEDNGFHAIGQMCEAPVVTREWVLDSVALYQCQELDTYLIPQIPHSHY

The assay deals with Breast cancer type 1 susceptibility protein (Homo sapiens) (UniProt P38398). Description: qHTS Assay for Inhibitors of BRCT-Phosphoprotein Interaction (Green Fluorophore). The following applies: BRCA1 BRCT-phosphopeptide binding, green fluorescence polarization; series mostly up to 76.9 µM. As to the method:
NIH Molecular Libraries Screening Centers Network [MLSCN]
NIH Chemical Genomics Center [NCGC]
PI Name: Natarajan, Amarnath; University of Texas
A complex of BRCT (C-terminal portion of BRCA1, MW ~35 kDa, His-tagged) and fluorescently labeled pBACH1 phosphorylated 10 aa peptide fragment of BACH1, a helicase implicated in DNA repair, is incubated with library members. Inhibitors of BRCT-pBACH1 binding are detected by a decrease in the fluorescence polarization (FP) of the fluorophore. In order to minimize the effect of fluorescence artifacts and to increase the overall robustness of the screen, the compound library members were incubated in separate reactions with fluorescein labeled probe-protein complexes. Protein and labeled probes were supplied by Dr. Amarnath Natarajan, Department of Pharmacology and Toxicology, University of Texas Medical Branch Galveston, TX.
Assay Buffer: 16mM Na2HPO4, 4 mM NaH2PO4, 150 mM NaCl, 1 mM EDTA, 1 mM DTT, 0.02% NaN3, and 0.01% Tween 20 at pH 7.3.
100 nM labeled decapeptide/250 nM protein in columns 1, 2, 5 - 48. Titration of unlabeled decapeptide control (from 10 mM, then 1:2 dilution in duplicate) pin-transferred to column 2, rows 1 to 16. Column 1 is neutral.
Three uL of reagents were dispensed to 1536-well Greiner black solid-bottom plates. Compounds and controls (23 nL) were transferred
via Kalypsys PinTool. The plates were incubated for 12 min at room temperature, and then read on ViewLux (Perkin-Elmer) High throughput CCD imager using FITC for the fluorescein-labeled decapeptide probe polarization filter sets. During dispense, reagent bottles were kept submerged into 4 deg C water bath and all liquid lines were covered with aluminum foil to minimize probe and protein degradation. All screening operations were performed on a Kalypsys robotic system (Kalypsys, Inc., San Diego, CA) containing one RX-130 and two RX-90 anthropomorphic robotic arms. The timing and order of assay plates passing through the screening system were adjusted such that each compound library plate was assayed against the fluorescein- and rhodamine-labeled assay systems at immediately adjacent time points.
On to `CCOc1cc(S(=O)(=O)NCc2ccc3c(c2)OCO3)ccc1F`, for which the activity change, negative = inhibition entry is “inactive”. For the compound `Cc1cc2nc3c(=O)[nH]c(=O)nc-3n(C[C@H](O)[C@H](O)[C@H](O)CO)c2cc1C`, the Potency was 7.94 µM (active). Consider `Cc1ccc(C)c(N2CCN(S(=O)(=O)c3ccc4c(c3)oc(=O)n4C)CC2)c1`, for which the activity change, negative = inhibition entry was “inactive”. Still for that read-out and setting: the value for `COc1ccc(OC)c(CN2C(=O)CCC2(C)C(=O)NC2CCCCCC2)c1` (stereo unspecified) was “inactive”. Still for that read-out and setting: the value for `CC(=O)Nc1ccc(S(=O)(=O)N2CCSCC2)cc1` was “inactive”. Still for that read-out and setting: the value for `CCCn1c(=O)c2[nH]c(C3CCCC3)nc2n(CCC)c1=O` was “inactive”; that for `O=C(NC1CCCC1)c1ccc(Br)s1` was “inactive”.

With `O=C(O)C1CCN1C1CCCCC1` (stereo unspecified), the activity change, negative = inhibition entry is “inactive”. Turning to `O=C(C(Cc1ccccc1)n1cccc1)N1CCN(C2CCCCC2)CC1` (stereo unspecified), the activity change, negative = inhibition entry was “inactive”. On the same count and under the same terms, the value for `S=c1[nH]nc(SCc2ccccc2Cl)c2[nH]cnc12` was -0.607% [at 15.4 µM]. For the compound `C/C(=C\C(=O)c1ccccc1)Nc1cccc(O)c1`, the activity change, negative = inhibition entry is “inactive”. `Cc1cn(COC/C=C/c2ccccc2)c(=O)[nH]c1=O`: the activity change, negative = inhibition entry is “inactive”. `FC(F)(F)c1ccc(CN2C[C@@H]3C(c4ccccc4)C4(c5ccccc5)CC3(C4)[C@H]2c2ccccc2)cc1` (stereo partly specified): the activity change, negative = inhibition result was “inactive”.

On to `CCCCCn1c(SCCC(C)C)nc2c1c(=O)[nH]c(=O)n2C`, for which the activity change, negative = inhibition entry is “inactive”.

Consider `COc1ccc(Cl)cc1S(=O)(=O)N1CCN(CC(=O)C(C)(C)C)CC1`, for which the activity change, negative = inhibition entry is “inactive”.

For `COCc1nc2ccccc2n1Cc1ccccc1Br`, the activity change, negative = inhibition entry was “inactive”. With `CCCOc1cccc(C(=O)Nc2nnn(CCC)n2)c1`, the activity change, negative = inhibition entry was “inactive”. In the case of `C(=C\c1ccccc1)/CSc1nnc(-c2cccnc2)n1Cc1ccco1`, the activity change, negative = inhibition entry was “inactive”. The same measure, in the same setting: as for `Cc1n[nH]c(C)c1S(=O)(=O)N1CCCC(C(=O)NCC2COc3ccccc3O2)C1` (stereo unspecified), the entry is “inactive”.

Turning to `OCc1n[nH]c(CO)n1`, the activity change, negative = inhibition result is “inactive”. On to `CC1CCN(c2nc3c(c(=O)[nH]c(=O)n3C)n2CCCc2ccccc2)CC1`, for which the activity change, negative = inhibition entry was “inactive”. Take `CCOC(=O)C1=C(CNC2CCCCC2)NC(=O)NC1c1cc(C)ccc1C` (stereo unspecified): the activity change, negative = inhibition result is “inactive”.

For the compound `O=C(c1cc(C(F)(F)F)cc(C(F)(F)F)c1)N1CCC2(CCCN(Cc3ccncc3)C2)CC1`, the activity change, negative = inhibition result is “inactive”.

Turning to `CC1=C(C(=O)Nc2ccccc2)C(c2cccs2)C(C#N)=C(SCC#N)N1` (stereo unspecified), the activity change, negative = inhibition result was “inactive”. Still for that read-out and setting: as for `Cc1cc(C(=O)Nc2c(C)n(C)n(-c3ccccc3)c2=O)cs1`, the entry is “inactive”; as for `C=CCSc1nc2c(c(=O)[nH]1)C(C(C)C)C(C#N)=C(N)O2` (stereo unspecified), “inactive”. The same measure, in the same setting: as for `COc1ccc(C2C3=C(CC(C)(C)CC3=O)Oc3ncn4nc(-c5cccnc5)nc4c32)cc1OC` (stereo unspecified), the entry is “inactive”.

For `Cc1ccc(NC(=O)CN2CCC3(O)CCCCC3C2c2ccc3c(c2)OCO3)c(C)c1` (stereo unspecified), the activity change, negative = inhibition result is “inactive”. For `C=CCn1c(COc2ccccc2C)nnc1SCC(=O)O`, the activity change, negative = inhibition entry is “inactive”. On the same count and under the same terms, the value for `Cc1cc(C)cc(OCc2nnc(SCC(=O)OC3CCCCC3)o2)c1` was “inactive”; that for `CCOc1ccccc1N(CC(=O)NC1CCCCC1)C(=O)CCCC(=O)Nc1ccccn1` was “inactive”. Still for that read-out and setting: the value for `COc1ccc(-c2oc3cc(OC)ccc3c2C(=O)c2ccc(C#N)cc2)cc1` was “inactive”.

Take `COc1ccc2c(c1)C=CC1(O2)N(CCO)c2ccccc2C1(C)C` (stereo unspecified): the activity change, negative = inhibition entry was “inactive”. `c1ccc(-c2noc(-c3cccs3)n2)nc1`: the activity change, negative = inhibition result is “inactive”. For `COc1cc([C@H]2c3cc4c(cc3[C@@H](O[C@@H]3O[C@H]5CO[C@@H](C)O[C@]5(O)C[C@H]3O)[C@@H]3COC(=O)[C@H]23)OCO4)cc(OC)c1O`, the activity change, negative = inhibition result is “inactive”. As for `CS(=O)(=O)c1ccc2nc(NC(=O)C3C4C=CC(C4)C3C(=O)O)sc2c1` (stereo unspecified), the activity change, negative = inhibition entry is “inactive”.

In the case of `CCOC(=O)Nc1ccccc1N1C(=O)c2ccccc2C1=O`, the activity change, negative = inhibition entry is “inactive”. On to `CCc1c(O)nc(SCC(=O)N2CCCCC2)n(-c2ccccc2C)c1=O`, for which the activity change, negative = inhibition result is “inactive”. As for `Cn1c(N)c(C(=O)COC(=O)c2cc(C(F)(F)F)nc3c(C(F)(F)F)cccc23)c(=O)n(C)c1=O`, the activity change, negative = inhibition result is “inactive”. `COc1ccc(S(=O)(=O)NC(CC(=O)NCc2ccccc2OC)c2ccco2)cc1` (stereo unspecified): the activity change, negative = inhibition entry was “inactive”. The same measure, in the same setting: as for `O=C1OC(C(O)CO)C(O)=C1O` (stereo unspecified), the figure is -0.826% [at 3.08 µM]; as for `Cc1cc(N=CC2=C(O)CCCC2=O)no1`, “inactive”; as for `CCCCCOC(=O)NCCOC(=O)Nc1ccc(C(=O)OCC)cc1`, “inactive”.

On to `Cc1c(S(=O)(=O)O)oc2c1C(=O)C(=O)c1c-2ccc2c1CCCC2(C)C`, for which the Potency is 31.6 µM (active).

Regarding `FC(F)(F)c1cc(-c2cccs2)nc(NCc2ccco2)n1`, the activity change, negative = inhibition entry was “inactive”. Regarding `O=C(NCc1ccc(Cl)cc1)c1cc2c(nc3sccn32)s1`, the activity change, negative = inhibition result is “inactive”.

With `COC(=O)c1ccc(CN(c2ccccc2OC)S(=O)(=O)c2cccs2)o1`, the activity change, negative = inhibition entry was “inactive”. Still for that read-out and setting: as for `Cc1cnc(CNc2cc(-c3c(C)noc3C)ncn2)cn1`, the entry is “inactive”; as for `CCc1c(C)nc2cc(-c3cccs3)[nH]n2c1=O`, “inactive”. With `Cc1ccc(C(=O)Nc2ccccc2C(=O)NC2CCCCC2)cc1S(=O)(=O)N1CCOCC1`, the activity change, negative = inhibition result is “inactive”.

Turning to `Cc1cc(/C=N/n2cnnc2)c(C)n1-c1cccc(C(=O)O)c1`, the activity change, negative = inhibition entry was “inactive”.
